From the supplement of paper PMC11555231

The binders below were run against PADI4, Q9UM07 (assay: log2 enrichment score relative to parent PADI4_3 peptide (binding to PADI4); higher = tighter binding than parent). Conditions: CaCl2: 10 mM.
Description: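 Deep mutational scan of the cyclic peptide PADI4_3 (ClAc-D-Tyr1 initiator, thioether-cyclised to Cys12, C-terminal Gly plus HA tag, mRNA-displayed). Positions 2-11 were each randomised by NNK codons; Met was reprogrammed as N-methyl-alanine (MeA). One round of equilibrium panning against bead-immobilised human PADI4 (100 nM, 10 mM CaCl2, RT). Log2 enrichment (bound/input frequency) relative to the parent sequence (0 = parent), mean of three independent selections.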

Sequence of PADI4, Q9UM07 (Q9UM07 whole entry): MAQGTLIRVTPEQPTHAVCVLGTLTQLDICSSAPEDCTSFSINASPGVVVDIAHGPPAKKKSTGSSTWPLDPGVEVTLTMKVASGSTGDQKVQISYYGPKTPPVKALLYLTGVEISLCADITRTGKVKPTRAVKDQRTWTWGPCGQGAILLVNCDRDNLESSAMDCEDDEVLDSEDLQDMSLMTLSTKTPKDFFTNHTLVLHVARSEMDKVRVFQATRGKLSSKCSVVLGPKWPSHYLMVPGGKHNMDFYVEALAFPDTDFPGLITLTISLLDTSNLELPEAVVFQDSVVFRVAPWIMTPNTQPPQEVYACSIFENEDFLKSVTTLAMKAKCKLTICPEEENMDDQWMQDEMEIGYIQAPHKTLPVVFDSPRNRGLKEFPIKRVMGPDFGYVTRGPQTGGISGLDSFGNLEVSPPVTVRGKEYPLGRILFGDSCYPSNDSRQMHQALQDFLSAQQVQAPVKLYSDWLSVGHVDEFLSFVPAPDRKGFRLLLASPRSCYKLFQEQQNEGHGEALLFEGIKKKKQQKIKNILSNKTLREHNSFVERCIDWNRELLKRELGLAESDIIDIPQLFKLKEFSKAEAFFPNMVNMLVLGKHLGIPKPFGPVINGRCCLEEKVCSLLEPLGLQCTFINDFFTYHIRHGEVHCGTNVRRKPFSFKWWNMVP

Going from YRDHHYRDPKYCG [PADI4_3_H8D H8D] to YRDHHYRHPKYCG [PADI4_3_R2R R2R], the log2 enrichment score rises from -3.82 to 0.

Compared with YRDHRYRHPKYCG [PADI4_3_H5R H5R], YRDHHSRHPKYCG [PADI4_3_Y6S Y6S] is higher in log2 enrichment score: -3.55 for the first, -2.21 for the second.

Going from YRDHHYRCPKYCG [PADI4_3_H8C H8C] to YRDHHYRHPRYCG [PADI4_3_K10R K10R], the log2 enrichment score rises from -2.95 to -0.238.

First: YRDHHYRHRKYCG [PADI4_3_P9R P9R]
Second: YRDHHYRSPKYCG [PADI4_3_H8S H8S]
The log2 enrichment score of the first is higher: -1.83 for the first, -2.81 for the second.

Compared with YEDHHYRHPKYCG [PADI4_3_R2E R2E], YRDHHYCHPKYCG [PADI4_3_R7C R7C] is higher in log2 enrichment score: -2.93 for the first, -0.84 for the second.

First: YRDHHYRHSKYCG [PADI4_3_P9S P9S]
Second: YRDHHYRHPKYCG [PADI4_3_H4H H4H]
The log2 enrichment score of the first is lower: -1.69 for the first, 0 for the second.

First: YRDHHYRHPKECG [PADI4_3_Y11E Y11E]
Second: YRDKHYRHPKYCG [PADI4_3_H4K H4K]
The log2 enrichment score of the first is lower: -4.21 for the first, -2.3 for the second.

First: YRCHHYRHPKYCG [PADI4_3_D3C D3C]
Second: YRDHHYRHPKYCG [PADI4_3_D3D D3D]
The log2 enrichment score of the first is lower: -4.3 for the first, 0 for the second.

Going from YRDHKYRHPKYCG [PADI4_3_H5K H5K] to YRDHHYRRPKYCG [PADI4_3_H8R H8R], the log2 enrichment score falls from -2.71 to -3.15.

Going from YRKHHYRHPKYCG [PADI4_3_D3K D3K] to YRDHHYRHEKYCG [PADI4_3_P9E P9E], the log2 enrichment score rises from -3.84 to -1.89.

Compared with YRDHHYRHPKRCG [PADI4_3_Y11R Y11R], YRDHHYEHPKYCG [PADI4_3_R7E R7E] is higher in log2 enrichment score: -3.96 for the first, -0.753 for the second.

First: YRDDHYRHPKYCG [PADI4_3_H4D H4D]
Second: YRDHHYRKPKYCG [PADI4_3_H8K H8K]
The log2 enrichment score of the first is lower: -4.33 for the first, -3.86 for the second.

Compared with YRDHHYRHPKKCG [PADI4_3_Y11K Y11K], YRDHHYRHPDYCG [PADI4_3_K10D K10D] is higher in log2 enrichment score: -4.77 for the first, -2.34 for the second.

First: YRDHHYRHDKYCG [PADI4_3_P9D P9D]
Second: YRDHHYSHPKYCG [PADI4_3_R7S R7S]
The log2 enrichment score of the first is lower: -2.06 for the first, -0.05 for the second.

Going from YRHHHYRHPKYCG [PADI4_3_D3H D3H] to YRDRHYRHPKYCG [PADI4_3_H4R H4R], the log2 enrichment score rises from -3.57 to 2.48.

First: YRDEHYRHPKYCG [PADI4_3_H4E H4E]
Second: YRDHHYRHPKYCG [PADI4_3_K10K K10K]
The log2 enrichment score of the first is lower: -3.05 for the first, 0 for the second.

First: YRDHHYKHPKYCG [PADI4_3_R7K R7K]
Second: YRDHHYREPKYCG [PADI4_3_H8E H8E]
The log2 enrichment score of the first is higher: -0.44 for the first, -3.8 for the second.

Going from YRDHSYRHPKYCG [PADI4_3_H5S H5S] to YRDHHYDHPKYCG [PADI4_3_R7D R7D], the log2 enrichment score rises from -3.98 to 0.031.

Going from YRDHHRRHPKYCG [PADI4_3_Y6R Y6R] to YRDHCYRHPKYCG [PADI4_3_H5C H5C], the log2 enrichment score falls from -0.786 to -4.

First: YRDHHYRHPKDCG [PADI4_3_Y11D Y11D]
Second: YRDHHKRHPKYCG [PADI4_3_Y6K Y6K]
The log2 enrichment score of the first is lower: -3.74 for the first, -1.84 for the second.

Going from YRDHHYRHPKCCG [PADI4_3_Y11C Y11C] to YRDHHERHPKYCG [PADI4_3_Y6E Y6E], the log2 enrichment score rises from -3.92 to -1.85.

Going from YRRHHYRHPKYCG [PADI4_3_D3R D3R] to YCDHHYRHPKYCG [PADI4_3_R2C R2C], the log2 enrichment score rises from -2.94 to -2.34.

Compared with YRDHHYRHCKYCG [PADI4_3_P9C P9C], YRDHHYRHPSYCG [PADI4_3_K10S K10S] is higher in log2 enrichment score: -2.79 for the first, -1.42 for the second.

First: YRDHEYRHPKYCG [PADI4_3_H5E H5E]
Second: YRDHHYRHKKYCG [PADI4_3_P9K P9K]
The log2 enrichment score of the first is lower: -4.25 for the first, -1.76 for the second.

Going from YKDHHYRHPKYCG [PADI4_3_R2K R2K] to YRDHHYRHPEYCG [PADI4_3_K10E K10E], the log2 enrichment score falls from 0.59 to -1.11.

First: YRDHHDRHPKYCG [PADI4_3_Y6D Y6D]
Second: YRDCHYRHPKYCG [PADI4_3_H4C H4C]
The log2 enrichment score of the first is higher: -2.27 for the first, -3.15 for the second.

First: YRDHHCRHPKYCG [PADI4_3_Y6C Y6C]
Second: YRDHHYRHPCYCG [PADI4_3_K10C K10C]
The log2 enrichment score of the first is lower: -3.47 for the first, -2.06 for the second.

First: YSDHHYRHPKYCG [PADI4_3_R2S R2S]
Second: YRDHDYRHPKYCG [PADI4_3_H5D H5D]
The log2 enrichment score of the first is higher: -2.91 for the first, -4.15 for the second.

First: YREHHYRHPKYCG [PADI4_3_D3E D3E]
Second: YDDHHYRHPKYCG [PADI4_3_R2D R2D]
The log2 enrichment score of the first is higher: -2.84 for the first, -3.75 for the second.

For YRDHHYRHPKYCG [PADI4_3_R7R R7R], the log2 enrichment score was 0.
